Most compounds without a hit are left out; they make up all but 8.1% or so of the library.
Epigenetic derep: regulators of epigenetic silencing causing reporter derepression in mouse cells | Potency, µM (highest dose often 53.9 µM), actives largely listed as activators | hit rate 0.2% among 280,000 | murine LDR cells, GFP reporter derepression, 30 h; note: nearly all actives have a fitted effect of over 60% in size
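Readout is the number of GFP-expressing murine LDR cells, counted by cytometry following washing. Cells were treated with compound for 30 h at 37 C; the stably integrated CMV-GFP locus is normally silent.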
ClpP mod: qHTS Assay for Activators of ClpP; hit rate 1.9% among 340,000; purified B. subtilis ClpP, FRET peptide cleavage, 20 min; ATP-dependent Clp protease proteolytic subunit (Bacillus subtilis (strain 168)), P80244; Potency, µM (doses to about 57.5 µM); active = well fitted falling curve with a large enough effect; inconclusive = small, poorly fitted or top-dose-only effect; inactive = no such curve, though single readings can be large or run the other way; note: the source files actives as falling curves though it sought activators and does not explain the sign; nearly all actives have a fitted effect of over 65% in size
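Buffer: 100 mM Tris/HCl pH8, 100 mM KCl, 0.05% low protease BSA, 2.5% glycerol, 0.01% Tween-20. ClpP 10 microg/mL final; 20 min RT; delta FRET normalized to ADEP and DMSO controls.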
Sfp inh: blocks B. subtilis Sfp PPTase activity; Q9F4F7; Biochemical Sfp PPTase activity, qHTS; Potency, µM, most hits filed as inhibitors; hit rate 3.5% among 310,000; AID 1490;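 note: the enzyme is Sfp with the accession as filed and its product quenches rhodamine fluorescence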
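Buffer: 50 mM Hepes-Na pH 7.6, 10 mM MgCl2, 0.01% Nonidet P-40, 0.01% BSA. Enzyme 15 nM, pre-exposed to compound 15 min; substrates then added and fluorescence change tracked over 30 min.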
PINK1 modulator: changes PINK1 expression | AID 624263 | Potency, µM (top dose mostly 76.6 µM), most hits filed as activators | hit rate 0.2% among 410,000 | PINK1 immunofluorescence, high-content cytometry, 24 h; active = well fitted activation curve with a large enough effect; inconclusive = small, poorly fitted or top-dose-only effect; cell line not stated here; note: nearly all actives have a fitted effect of over 65% in size
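A stable cell line was treated with compounds at 5 concentrations for 24 hours, with CCCP as control. PINK1 levels and mitochondrial localization were measured by immunofluorescence with mitochondrial, cell and nuclear markers after fixation, read by laser-scanning cytometry.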
VP16 counter: counter-screen for ROR gamma inhibitors: Gal4-VP16 reporter; AID 2546; Drosophila S2 Gal4-VP16 UAS-luciferase, luminescence, 20 h; Potency, µM (doses to about 53.6 µM), hits mostly inhibitors; hit rate 3.5% among 310,000;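 note: Gal4-VP16 expression switched on by copper sulfate through the metallothionein promoter; nearly all actives have a fitted effect of over 50% in size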
RORgamma inh: blocks mouse ROR gamma transcriptional activity; P51450; hit rate 5.4% among 310,000; Drosophila S2 Gal4-RORgamma UAS-luciferase reporter, 20 h; Potency, µM (doses to about 53.6 µM), hits mostly inhibitors; note: nearly all actives have a fitted effect of over 60% in size
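In this cell-based reporter format, copper sulfate (700 uM final) drives Gal4–ROR gamma fusion expression from a metallothionein promoter in Drosophila Schneider cells; compounds preincubated 1 hr, reporter read after 20 hr at ambient temperature.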
Numbers stand for hits; n = inactive; u = inconclusive; x = not tested or not shown; [ ] = another dose, or the depositor's remark. Unless noted, calls come from the whole dose curve; as a rule, active = well fitted curve in the direction sought with a large enough effect; inconclusive = small, poorly fitted or top-dose-only effect, or another doubt; inactive = no such curve, though single readings can be large; an effect the other way counts as inactive or inconclusive.

SMILES | Epigenetic derep | ClpP mod | Sfp inh | PINK1 modulator | VP16 counter | RORgamma inh
Cc1nn(C(C)(C)C)c(OC(=O)c2ccc3c(c2)OCO3)c1Sc1ccccc1 | n | 31.6µM | n | n | n | n
O=C(Nc1cccc(S(=O)(=O)N2CCCCC2)c1)c1ccccc1NS(=O)(=O)c1ccc(F)cc1 | n | 32µM | n | 14µM | u | u
COc1ccc(NC(=O)c2oc3ccccc3c2NC(=O)c2cc(=O)c3c(C)cc(C)cc3o2)cc1 | n | n | x | n | x | x
CCCCN(CC)C(=O)Cn1c(=O)n(-c2ccc(OCC)cc2)c(=O)c2c3c(sc21)CCC3 | n | n | x | n | x | x
CCOC(=O)c1ccc(-n2c(CN3CCC(C(N)=O)CC3)nc3ccc([N+](=O)[O-])cc3c2=O)cc1 | n | n | 22µM | n | n | n
CCOC(=O)CN1NC2(CCC(C)CC2)NC1=S (centres undefined) | n | n | 35µM | n | u | u
CCC1CN(Cc2cn[nH]c2-c2ccc(F)cc2)Cc2cc(OC)ccc2O1 (centres undefined) | x | x | x | n | x | x
O=C1[C@H]2CCC=C[C@H]2[C@H](c2ccccc2Br)N1Cc1ccccc1 | n | n | n | n | n | n
CCN(CC)C(=O)C1CCN(C(=O)c2cnn(-c3ccccc3)c2-n2cccc2)CC1 | n | n | x | n | x | x
COc1ccccc1NC(=O)Cc1c(C(=O)O)[nH]c2ccc(Cl)cc12 | n | n | x | n | x | x
CCN(CC)c1ccc(NC(=O)c2ccco2)c(C)c1 | n | n | n | n | n | n
O=C(O)c1ccccc1C(=O)Nc1n[nH]c(=S)s1 | n | n | 10µM | n | n | n
COc1ccc(-n2nc(C(=O)N3CCN(c4ccccc4OC)CC3)c3c4ccccc4n(C)c3c2=O)cc1Cl | n | n | x | n | x | x
Oc1[nH]c2ccc(Br)cc2c1N=NC(=S)Nc1ccc(F)cc1 | n | x | u | n | 7.9µM | 0.79µM
Cc1ccc(S(=O)(=O)c2c(N)n(CCC(C)C)c3nc4ccccc4nc23)cc1 | n | 25µM | n | u | n | u
Cc1ccc(C(=O)NC(=S)Nc2ccc(S(=O)(=O)N3CCN(C)CC3)cc2)cc1 | n | n | u | n | n | 11µM
Cc1cccc(N2CCN(CCCNC(=O)c3sc4ncccc4c3-n3cccc3)CC2C)c1 (centres undefined) | n | n | x | n | x | x
O=C(c1cnccn1)N1CCC2(CC1)CN(c1cccc(-c3ccccc3)c1)C2 | x | x | n | n | 5µM | n
CCOC(=O)c1nn(-c2ccccc2C)c2nc(-c3ccc(Cl)cc3)c(C#N)c(=O)n12 | n | 32µM | n | n | n | n
COC(=O)C1=C(C(=O)OC)[C@@H]2Nc3ccccc3[C@@]23C[C@@H](C(=O)OC)N(S(=O)(=O)c2ccc(C#N)cc2)C3=N1 | x | x | n | x | x | x
COc1cc(C(F)(F)F)nc(-c2ccccn2)n1 | n | x | n | n | n | n
COc1ccc(NS(=O)(=O)c2ccc(N3CCOCC3)c(NC(=O)c3ccco3)c2)cc1 | n | n | n | n | n | n
Cc1nc(=S)n(-c2ccccc2)[nH]1 | n | n | u | n | u | u
O=c1c(-c2ccc(Cl)cc2)coc2c(CN3CCOCC3)c(O)ccc12 | n | 28.2µM | n | n | n | n
CN(c1ccc(C(=O)Nc2cccnc2)cc1)S(C)(=O)=O | n | 28µM | n | n | n | n
SMILES | Epigenetic derep | ClpP mod | Sfp inh | PINK1 modulator | VP16 counter | RORgamma inh
C/C=C/Cn1c(Br)nc2c1c(=O)[nH]c(=O)n2C | n | n | n | n | n | n
Cc1ccc(S(=O)(=O)Nc2nc(C)c(C(=O)Nc3ccccc3)s2)cc1 | n | n | n | n | n | n
COc1cccc(N2CCN(C3C(=O)c4ccccc4N3C(C)=O)CC2)c1 (centres undefined) | n | n | x | n | x | x
COCCNC(=O)C1(C(F)(F)F)C/C(=C\Cc2ccccc2)CCCO1 (centres undefined) | x | x | n | x | u | n
O=C(CCCCCn1c(=O)[nH]c2ccccc2c1=O)NCc1cccc(Cl)c1 | n | n | x | n | x | x
Cc1ccccc1CC1S/C(=N/N=C/c2ccco2)NC1=O (centres undefined) | n | x | n | x | 2µM | 0.45µM
CCc1nc2ccc(C(=O)NCCc3ccc(SC)cc3)cc2nc1CC | n | n | x | n | x | x
Cc1ccc(S(=O)(=O)c2nnn3c2nc(NCCc2ccccc2)c2sccc23)cc1 | n | 10µM | x | n | x | x
O=C(CN1C=NS(=O)(=O)c2ccccc21)Nc1ccc(Br)cc1 | n | n | x | n | x | x
Cc1ccccc1CN1C(=O)C(C)S/C1=N/N=C/c1ccco1 (centres undefined) | n | n | 79µM | n | n | n
CC(=O)Oc1ccc2ccccc2c1C(NC(=O)Cc1ccccc1)c1ccc(Cl)cc1 (centres undefined) | n | n | n | 14.1µM | u | u
Cc1ccc(/C=C/C(=O)N2CCCC(C)C2)cc1 (centres undefined) | n | n | n | n | u | u
CC1CCc2c(sc3[nH]c(=S)n(C)c(=O)c23)C1 (centres undefined) | x | x | 79µM | n | 0.89µM | 0.56µM
COCCCNC(=S)N/N=C/c1ccc2c(c1)OCO2 | n | n | n | n | u | 5.6µM
CCOC(=O)c1c(-c2ccc(OC)cc2)csc1NC(=O)CNCc1ccco1 | n | n | n | n | 5.62µM | 5.01µM
COc1ccc(Nc2oc(-c3ccc(COc4cccc(C)c4)o3)nc2C#N)cc1 | n | n | x | n | x | x
Cc1nc(C)n(CC(=O)NCC2Cc3cc(-c4ccsc4)cc(Cl)c3O2)n1 (centres undefined) | x | x | x | n | x | x
O=c1c2cc(Cl)ccc2[nH]c(=S)n1Cc1ccccn1 | n | n | n | n | 3.16µM | 2.24µM
O=[N+]([O-])c1cccc2c(Cl)ccnc12 | n | x | 79µM | n | n | n
C/C(=N\NC(=S)NC(C)C)c1ccc(-n2ccnc2)cc1 | n | n | n | n | 6.3µM | 5.6µM
CC1CCCC(NC(=O)CCCn2c(=S)[nH]c3ccccc3c2=O)C1C (centres undefined) | n | x | n | n | n[10 µM] | 10µM
C(=N\Nc1nc2ccccc2[nH]1)/c1ccc2c(c1)OCCO2 | n | n | 25µM | n | u | 5.6µM
CCCCN1CCc2nc(Nc3ccc(OC)cc3OC)ncc2C1 | n | n | x | n | x | x
Cc1ccc(C(=O)NCCCc2ccccc2)c(C)c1 | n | x | n | n | u | u
CC(C)OC(=O)CC1C(=O)NCCN1C(=S)NC(=O)c1ccccc1 (centres undefined) | n[10.1 µM] | n | 18µM | n | n[10 µM] | n
CCNC(=O)COC(=O)c1ccc(-c2nc3ccccc3s2)s1 | n | n | n | n | u | u
Cc1ccc(S(=O)(=O)N2CCCc3cc(NS(=O)(=O)c4ccccc4)ccc32)cc1 | n | n | x | n | x | x
O=C(c1ccc(N2CCOCC2)c([N+](=O)[O-])c1)N1CCCCC1 | x | n | n | n | n | n
Cc1nc2ccc(N=NC3=C(O)CC(C)(C)CC3=O)cc2s1 | n | n | n | n | n | n
